Laboratory results taken from the supplement of paper PMC10127200.
Where a name gives a salt, the structure may show the parent alone.

Experiments:
Experiment in all cases: Euclidean distance of Cell Painting phenotypic profile (signed KS, 77 features) to DMSO centroid (dimensionless distance); 5 or 10 uM (library dependent); higher = stronger phenotypic change vs DMSO (phenoactivity)
Conditions in all cases: 48 h
786-O = test system: 786-O
In short: (§1)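 Phenoactivity is defined as the Euclidean distance from a compound profile to the median vehicle profile. Each profile comprised 77 Harmony features, scored as signed Kolmogorov-Smirnov statistics versus same-plate vehicle wells, then plate-position corrected, correlation-weighted and replicate-averaged at the top dose. Five cancer lines and one healthy fibroblast line were exposed to library compounds for 48 h at 10 or 5 uM (0.1% DMSO final).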

A549 = test system: A549
In short: as §1

DU145 = test system: DU145
In short: as §1

FB = test system: FB
In short: as §1

HEPG2 = test system: HEPG2
In short: as §1

OVCAR4 = test system: OVCAR4
In short: as §1

Row | Structure (SMILES) | Euclidean distance (786-O) | Euclidean distance (A549) | Euclidean distance (DU145) | Euclidean distance (FB) | Euclidean distance (HEPG2) | Euclidean distance (OVCAR4)
1 | OC[C@@H](O)[C@@H](O[C@@H]1O[C@H](CO)[C@H](O)[C@H](O)[C@H]1O)[C@H](O)[C@@H](O)CO [Lactitol] | 0.637 | 0.843 | 0.537 | 0.733 | 0.29 | 1.17
2 | CC(C)(Oc1ccc(C(=O)c2ccc(Cl)cc2)cc1)C(=O)O [Choline Fenofibrate] | 0.954 | 0.724 | 0.985 | 1.28 | 0.32 | 0.848
3 | CN1CC2c3ccccc3Oc3ccc(Cl)cc3C2C1 (stereo not drawn) [Asenapine] | 1.1 | 0.811 | 0.805 | 1.19 | 1.03 | 0.94
4 | COc1ccc(CCN(C)CCCC(C#N)(c2ccc(OC)c(OC)c2)C(C)C)cc1OC (stereo not drawn) [Verapamil HCl] | 0.99 | 0.567 | 0.723 | 1.41 | 0.719 | –
5 | Cc1c(C(N)=O)cc([N+](=O)[O-])cc1[N+](=O)[O-] [Dinitolmide] | 0.913 | 1.4 | 0.756 | 0.814 | 0.831 | 1.38
6 | Cc1ccnc(NS(=O)(=O)c2ccc(N)cc2)n1 [Sulfamerazine] | 1.24 | 0.793 | 0.847 | 0.862 | 0.67 | 1.2
7 | Oc1c(Cl)cc(Cl)cc1Sc1cc(Cl)cc(Cl)c1O [Bithionol] | 0.758 | 0.588 | 0.524 | 0.97 | 1.02 | 1.23
8 | C[n+]1c2ccccc2nc2ccccc21 [Phenazine methosulfate] | 5.13 | 2.82 | 4.95 | 4.99 | 3.66 | 2.78
9 | C[C@@H]1NC(=O)[C@@H](N)CNC(=O)[C@H](C2CCNC(=N)N2)NC(=O)/C(=C/NC(N)=O)NC(=O)[C@H](CNC(=O)CC(N)CCCN)NC1=O.N=C1NCC[C@H]([C@@H]2NC(=O)/C(=C/NC(N)=O)NC(=O)[C@H](CNC(=O)C[C@@H](N)CCCN)NC(=O)[C@H](CO)NC(=O)[C@@H](N)CNC2=O)N1 [Capreomycin Sulfate] | 0.925 | 0.995 | 1.37 | 1.11 | 0.78 | 1.14
10 | CCCCOc1cc(C(=O)NCCN(CC)CC)c2ccccc2n1 [Cinchocaine] | 0.885 | 1.28 | 0.93 | 1.03 | 1.47 | 1.21
11 | CN1C(=O)CC(c2ccccc2)C1=O (stereo not drawn) [Phensuximide] | 0.788 | 1.12 | 1.01 | 0.827 | 0.849 | 0.954
12 | CNCCc1ccccn1 [Betahistine] | 1.31 | 0.763 | 0.72 | 1.01 | 0.628 | 0.854
13 | O=C1OC(CN2CCOCC2)CN1/N=C/c1ccc([N+](=O)[O-])o1 (stereo not drawn) [Furaltadone HCl] | 0.929 | 1.35 | 1.24 | 1.24 | 0.808 | 2.22
14 | CC[C@@H](CO)NCCN[C@@H](CC)CO [Ethambutol HCl] | 1.4 | 1.22 | 0.738 | 0.916 | 1.17 | 0.884
15 | NC1CCN(c2nc3c(cc2F)c(=O)c(C(=O)O)cn3-c2ccc(F)cc2F)C1 (stereo not drawn) [Tosufloxacin p-Toluenesulfonate Hydrate] | 0.975 | 1.03 | 0.829 | 1.12 | 0.47 | 1.3
16 | CC(=O)Nc1ccccc1 [Acetanilide] | 0.827 | 0.504 | 0.799 | 0.893 | 0.768 | 1.34
17 | CCCc1nc(C)c2c(=O)nc(-c3cc(S(=O)(=O)N4CCN(CC)CC4)ccc3OCC)[nH]n12 [Vardenafil HCl Trihydrate] | 1.18 | 0.732 | 1.26 | 1.02 | 0.77 | 0.83
18 | CN(C)CC(=O)Nc1ccc2[nH]c(=O)c3ccccc3c2c1 | 1.25 | 1.08 | 0.921 | 1.3 | 1.34 | 1.07
19 | O=C(O)Cc1cc(I)c(Oc2ccc(O)c(I)c2)c(I)c1 [Tiratricol] | 0.855 | 0.554 | 0.644 | 0.597 | 0.536 | 0.847
20 | CN(C)CCCCC(=O)Nc1ccc(NC(=S)NC(=O)c2ccc(C(C)(C)C)cc2)cc1 [Tenovin-6] | 2.9 | 3.08 | 1.61 | 3.01 | 3.46 | 1.95
21 | O=c1c(O)c(-c2cc(O)c(O)c(O)c2)oc2cc(O)cc(O)c12 [Myricetin] | 0.872 | 2.24 | 2.15 | 1.76 | 1.1 | 2.1
22 | Nc1nc(OCc2ccccc2)c2nc[nH]c2n1 [O6-Benzylguanine] | 1.02 | 0.825 | 0.926 | 1.41 | 0.548 | 0.833
23 | N#Cc1ccc([C@H]2CCc3cncn32)c(F)c1 [Osilodrostat (LCI699)] | 1.39 | 1.28 | 1.56 | 1.68 | 0.588 | 1.57
24 | Cc1ccccc1OCC(O)CO (stereo not drawn) [Mephenesin] | 0.824 | 0.804 | 0.895 | 1.13 | 0.549 | 1.86
25 | CN1CCC(CNc2ccc3ncc(-c4cccc(OC(F)(F)F)c4)n3n2)CC1 [SGI-1776 free base] | 2.39 | 3.26 | 1.73 | 3.26 | 4 | 1.54
26 | C=C[C@H]1CN2CC[C@H]1C[C@@H]2[C@@H](O)c1ccnc2ccc(OC)cc12 [Quinidine sulfate] | 0.69 | 0.88 | 1.08 | 0.954 | 0.831 | –

Row | Structure (SMILES) | Euclidean distance (786-O) | Euclidean distance (A549) | Euclidean distance (DU145) | Euclidean distance (FB) | Euclidean distance (HEPG2) | Euclidean distance (OVCAR4)
27 | O=C(Nc1cc(C(F)(F)F)cc(C(F)(F)F)c1)c1cc(Cl)ccc1O | 0.884 | 0.772 | 1.02 | 1.14 | 0.971 | 1.48
28 | Nc1ncnc2c1c(-c1cccc(OCc3ccccc3)c1)cn2C1CC(CN2CCCC2)C1 (stereo not drawn) | 2.84 | 3.18 | 2.28 | 3.95 | 3.36 | 1.87
29 | CCN(CC)CCCCNc1ncc2cc(-c3cc(OC)cc(OC)c3)c(NC(=O)NC(C)(C)C)nc2n1 | 3.18 | 1.42 | 2.75 | 3.93 | 1.84 | 1.16
30 | CSCC1CN(/N=C/c2ccc([N+](=O)[O-])o2)C(=O)O1 (stereo not drawn) [Nifuratel] | 0.806 | 0.74 | 0.807 | 0.93 | 1.19 | 1.09
31 | COc1cc(C)c(/C=C/C(C)=C/C=C/C(C)=C/C(=O)O)c(C)c1C [Acitretin] | 1.13 | 0.972 | 0.881 | 2.31 | 1.39 | 1.13
32 | NC(=O)c1cn(Cc2c(F)cccc2F)nn1 [Rufinamide] | 1.34 | 1.42 | 0.931 | 1.23 | 0.473 | 1.4
33 | CC(=O)c1ccc(S(=O)(=O)NC(=O)NC2CCCCC2)cc1 [Acetohexamide] | 0.925 | 0.868 | 0.836 | 1.19 | 0.469 | 0.995
34 | CNCC[C@@H](Oc1ccccc1C)c1ccccc1 [Atomoxetine HCl] | 1.37 | 1.23 | 0.627 | 0.866 | 0.422 | 1.22
35 | CCCN[C@H]1CCc2nc(N)sc2C1 [Pramipexole] | 1.54 | 0.915 | 1.04 | 0.837 | 0.869 | 1.19
36 | O=C1NCC2(CCN(CCc3ccccc3)CC2)O1 [Fenspiride HCl] | 0.914 | 1.2 | 1.2 | 1.2 | 1.08 | 1.26
37 | CCOC(=O)c1ccc(N)cc1 [Benzocaine hydrochloride] | 0.675 | 0.334 | 0.563 | 0.896 | 0.264 | 0.998
38 | CC[C@@H]1C(=O)N(C)c2cnc(Nc3ccc(C(=O)NC4CCN(C)CC4)cc3OC)nc2N1C1CCCC1 | 3.46 | 3.75 | 3.25 | 3.72 | 2.48 | 3.25
39 | COC(=O)C1=C(C)NC(C)=C(C(=O)OC)C1c1ccccc1[N+](=O)[O-] [Nifedipine] | 1.37 | 0.783 | 0.776 | 1.11 | 1.58 | –
40 | CC[N+](C)(C)c1cccc(O)c1 [Edrophonium chloride] | 0.852 | 0.865 | 0.738 | 0.728 | 0.598 | 0.943
41 | Fc1ccc([C@@H]2CCNC[C@H]2COc2ccc3c(c2)OCO3)cc1 [Paroxetine mesylate] | 1.64 | 1.28 | 1.89 | 1.62 | 2.59 | 1.52
42 | CNC(=O)CN(CCN(CCN(CC(=O)[O-])CC(=O)NC)CC(=O)[O-])CC(=O)[O-].O.[Gd+3] [Gadodiamide Hydrate] | 1.58 | 0.803 | 1.3 | 1.38 | 0.469 | 0.986
43 | O=C(O)Cc1ccccc1Nc1c(Cl)cccc1Cl [Diclofenac Sodium] | 1.2 | 0.988 | 0.729 | 1.14 | 0.995 | 0.677
44 | CC(C)(OCc1nn(Cc2ccccc2)c2ccccc12)C(=O)O [Bindarit] | 0.377 | 0.614 | 0.791 | 0.934 | 0.939 | 0.825
45 | Cc1cc(Nc2nc(N[C@@H](C)c3ccc(F)cc3)c(C#N)cc2F)n[nH]1 | 3.5 | 3.48 | 2.73 | 2.42 | 2.18 | 2.77
46 | O=C1CC2(CCCC2)CC(=O)N1CCCCN1CCN(c2ncccn2)CC1 [Buspirone HCl] | 0.547 | 0.965 | 0.869 | 0.994 | 0.61 | 1.32
47 | CNS(=O)(=O)C[C@H]1CC[C@H](N(C)c2[nH]cnc3nccc2-3)CC1 | 1.06 | 0.94 | 1.61 | 1.3 | 0.907 | 0.949
48 | CCc1cc2c(cc1N1CCC(N3CCOCC3)CC1)C(C)(C)c1[nH]c3cc(C#N)ccc3c1C2=O | 1.54 | 2.54 | 0.905 | 1.15 | 0.968 | 1.01
49 | Cc1cc(OCc2nnc(SC3CCCC3)n2-c2cccnc2)ccc1-c1ccc(S(C)(=O)=O)cc1 | 3.57 | 3.4 | 3.15 | 2.69 | 3.86 | 3.73
50 | CC(=O)O[C@]1(C(C)=O)CC[C@H]2[C@@H]3C=C(Cl)C4=CC(=O)CC[C@]4(C)[C@H]3CC[C@@]21C [Chlormadinone acetate] | 1.27 | 1.1 | 1.72 | 1.26 | 0.98 | 0.962
51 | O=C(O)CCNC(=O)c1ccccc1 [Betamipron] | 0.807 | 1.17 | 1.01 | 0.869 | 0.988 | 1.34
